Test [1] relates to Plasmodium falciparum Sir2 (PF13_0152, Sir2A). The test can be described thus: Plasmodium falciparum Sir2A binding compounds – biochemical, small-molecule microarray, 635 nm fluorescence, primary screen (AID 1098).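 Also: score merges spot fluorescence intensity with its signal-to-noise ratio.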 As to conditions: fluorescence 635 nm, higher = more signal.
Test [2] is described as follows: probe aDKK1 binding to arrayed compounds – biochemical, biotinylated probe, 635/667 nm fluorescence, primary screen (AID 1099).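 Also: score merges 667nm spot fluorescence with signal to noise across triplicate slides.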 Particulars: small-molecule microarray, higher = more signal.
The nature of test [3]: probe aCHRDL2 binding to arrayed compounds – biochemical, biotinylated probe, 635/667 nm fluorescence, primary screen (AID 1100). Particulars: small-molecule microarray, higher = more signal.
The nature of test [4]: change in splice reporter luminescence, either direction, cell-based, HEK293, spliceosome inhibition project, primary screen (AID 1101).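 Also: HEK293 cells carrying a splicing-competent luciferase reporter gene; test concentration not given here.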 As to conditions: HEK293 splicing luciferase reporter, 24 h, higher = more signal, called active from +8 up or from −8 down.
For test [5], the target named is Fibroblast growth factor 10 (Homo sapiens) (UniProt O15520). The test can be described thus: compounds binding fibroblast growth factor 10 – biochemical, small-molecule microarray, 635 nm fluorescence, primary screen (AID 1102). As to conditions: FGF10 binding, fluorescence 635 nm, higher = more signal.
Fibroblast growth factor 10 (Homo sapiens), sequence (O15520 whole entry, looked up): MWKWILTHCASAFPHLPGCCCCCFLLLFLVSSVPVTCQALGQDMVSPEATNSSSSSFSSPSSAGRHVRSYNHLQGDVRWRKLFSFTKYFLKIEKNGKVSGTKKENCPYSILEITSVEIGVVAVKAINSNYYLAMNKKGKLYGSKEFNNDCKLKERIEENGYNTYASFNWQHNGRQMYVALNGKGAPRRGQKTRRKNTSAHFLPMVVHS
Test [6] has as its system glycogen synthase kinase-3 (GSK3A per assay name; protocol says GSK3B). The test can be described thus: compounds binding glycogen synthase kinase-3 – biochemical, small-molecule microarray, 635 nm fluorescence, GSK3A, primary screen (AID 1103). Also: the record names both GSK3A and GSK3B. As to conditions: fluorescence 635 nm, higher = more signal.
Test [7] has as its target Epidermal growth factor receptor (Homo sapiens) (UniProt P00533). The test can be described thus: compounds binding epidermal growth factor receptor – biochemical, small-molecule microarray, 635 nm fluorescence, primary screen (AID 1104).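 Also: score merges 667 nm emission intensity with spot signal to noise over triplicate slides.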 Particulars: EGFR binding, higher = more signal.
The target in test [8] is Follistatin-related protein 3 (Homo sapiens) (UniProt O95633). The test can be described thus: compounds binding follistatin-related protein 3 – biochemical, small-molecule microarray, 635 nm fluorescence, primary screen (AID 1105).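 Also: score merges emission near 667 nm and signal to noise per printed spot across three slides.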 As to conditions: FSTL3 binding, higher = more signal.
Follistatin-related protein 3 (Homo sapiens), sequence (O95633 whole entry, looked up): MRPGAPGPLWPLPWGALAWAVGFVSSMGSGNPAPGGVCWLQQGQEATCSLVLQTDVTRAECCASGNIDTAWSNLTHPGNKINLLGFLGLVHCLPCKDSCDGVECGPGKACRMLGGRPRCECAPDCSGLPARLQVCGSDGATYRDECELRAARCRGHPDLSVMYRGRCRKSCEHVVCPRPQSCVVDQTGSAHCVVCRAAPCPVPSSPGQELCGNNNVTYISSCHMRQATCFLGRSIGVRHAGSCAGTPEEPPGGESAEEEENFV
Test [9] has as its target Dickkopf-related protein 1 (Homo sapiens) (UniProt O94907). Description: small molecules binding DKK1 protein – biochemical, small-molecule microarray, 635 nm fluorescence scan, primary screen (AID 1106).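 Also: score merges emission near 667 nm with signal to noise over three replicate slides.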 Particulars: higher = more signal.
Test [10] deals with Inhibin beta A chain (activin A). The test can be described thus: small molecules binding activin A – biochemical, small-molecule microarray, 635 nm fluorescence scan, primary screen (AID 1107).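 Also: mouse activin A protein probed at 4.33 µg/mL on printed slides; score merges bound-protein fluorescence near 667 nm with spot signal-to-noise.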 As to conditions: INHBA, higher = more signal.
The subject of test [11] is Human papillomavirus type 1a protein E7 (residues 44-93). The test can be described thus: small molecules binding HPV E7 44-93 – biochemical, small-molecule microarray, residues 44-93, 635 nm fluorescence, primary screen (AID 1108).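 Also: E7 fragment applied at 1 µg/mL in TBST for 1 h at 4 C; score combines spot fluorescence with its signal to noise ratio.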 Particulars: fluorescence 635 nm, higher = more signal.
The nature of test [12]: hepatitis C replication reporter changes, two-sided – Huh7 cells, luciferase reporter, HCV replication inhibitor project, primary screen (AID 1109).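 Also: huh7 hepatoma cells harbouring a luciferase neomycin HCV replicon reporter; luciferase luminescence as measure of HCV replicon replication; test concentration not given here.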 Particulars: Huh7 HCV replicon luciferase reporter, 48 h; higher = more signal.
Test [13] deals with Left-right determination factor 2 (Homo sapiens) (UniProt O00292). The test can be described thus: small molecules binding LEFTY2 protein – biochemical, small-molecule microarray, 635 nm fluorescence scan, primary screen (AID 1110). Particulars: higher = more signal.
Left-right determination factor 2 (Homo sapiens), sequence (O00292 whole entry, looked up): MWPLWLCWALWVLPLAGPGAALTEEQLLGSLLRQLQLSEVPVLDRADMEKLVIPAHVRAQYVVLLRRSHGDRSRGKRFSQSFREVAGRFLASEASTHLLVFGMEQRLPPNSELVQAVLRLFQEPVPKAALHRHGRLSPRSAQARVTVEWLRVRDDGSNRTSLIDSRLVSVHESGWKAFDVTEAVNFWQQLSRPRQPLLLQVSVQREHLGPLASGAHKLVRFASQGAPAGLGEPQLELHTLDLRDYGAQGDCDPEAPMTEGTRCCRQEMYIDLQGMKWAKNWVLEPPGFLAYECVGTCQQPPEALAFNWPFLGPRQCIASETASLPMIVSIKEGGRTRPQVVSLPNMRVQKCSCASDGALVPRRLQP
The target of test [14] is Calmodulin-1 (Homo sapiens) (UniProt P0DP23). The test can be described thus: small molecules binding calmodulin-1 with EGTA – biochemical, small-molecule microarray, Cy5-labelled CALM1, profiling panel (AID 1111).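 Also: labelled calmodulin applied in Tris saline Tween buffer holding calcium plus EGTA and DTT.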 Particulars: Cy5-CALM1 binding fluorescence, higher = more signal.
For test [15] the target is unchanged. The test can be described thus: small molecules binding Ca-loaded calmodulin-1 – biochemical, small-molecule microarray, Cy5-labelled CALM1, plus calcium, artefact control for SMM control-protein annotation, profiling panel (AID 1112).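 Also: score merges spot fluorescence with signal to noise from triplicate slides.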 As to conditions: Cy5-CALM1 binding fluorescence, higher = more signal.
Test [16] in a line: probe aWnt5a binding to arrayed compounds – biochemical, biotinylated probe, 635/667 nm fluorescence, primary screen (AID 1113).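 Also: score merges 667 nm fluorescence intensity with signal-to-noise per printed feature.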 Particulars: small-molecule microarray, higher = more signal.
Test [17] in a line: probe aShh binding to arrayed compounds – biochemical, biotinylated probe, 635/667 nm fluorescence, primary screen (AID 1114).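 Also: probe is biotin-labelled aShh protein from a stem cell growth factor screen; measures binding of labelled protein to compounds printed on the slide; score merges feature fluorescence at 667 nm with signal-to-noise.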 Particulars: small-molecule microarray, higher = more signal.
Test [18] can be described thus: probe aNog binding to arrayed compounds – biochemical, biotinylated probe, 635/667 nm fluorescence, primary screen (AID 1115).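 Also: probe is biotinylated aNog protein used at 0.15 µg/mL for 1 h at 4 C; z-score combines 667 nm fluorescence of each spot with its signal to noise.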 As to conditions: small-molecule microarray, higher = more signal.
Test [19] deals with Torsin-1A-interacting protein 1 (Homo sapiens) (UniProt Q5JTV8). The test can be described thus: compound microarray binding of lysate hLAP1 – cell lysate, small-molecule microarray, COS7 lysate, 635/667 nm fluorescence, primary screen (AID 1116). As to conditions: 635 nm fluorescence, higher = more signal.
Torsin-1A-interacting protein 1 (Homo sapiens), sequence (Q5JTV8 whole entry, looked up): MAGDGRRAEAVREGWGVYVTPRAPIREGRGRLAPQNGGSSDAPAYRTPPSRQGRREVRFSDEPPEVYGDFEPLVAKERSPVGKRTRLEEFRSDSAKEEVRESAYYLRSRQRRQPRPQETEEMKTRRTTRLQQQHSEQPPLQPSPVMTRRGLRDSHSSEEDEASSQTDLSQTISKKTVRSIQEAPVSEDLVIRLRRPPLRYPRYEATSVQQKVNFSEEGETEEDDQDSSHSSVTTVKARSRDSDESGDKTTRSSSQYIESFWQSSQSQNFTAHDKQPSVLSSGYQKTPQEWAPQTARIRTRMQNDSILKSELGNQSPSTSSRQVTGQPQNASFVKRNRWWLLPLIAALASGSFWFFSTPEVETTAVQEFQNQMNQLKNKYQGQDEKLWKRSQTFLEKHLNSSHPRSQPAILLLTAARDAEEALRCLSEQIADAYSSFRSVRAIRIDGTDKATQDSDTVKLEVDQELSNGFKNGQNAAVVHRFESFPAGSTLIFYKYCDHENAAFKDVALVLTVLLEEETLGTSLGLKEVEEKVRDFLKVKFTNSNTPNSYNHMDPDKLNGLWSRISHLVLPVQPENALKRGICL
Test [20] addresses Alpha-bungarotoxin (Bungarus multicinctus) (UniProt P60615). Description: compounds binding labelled alpha-BTX control protein – biochemical, small-molecule microarray, Alexa647 label, 635/667 nm fluorescence, artefact control for SMM control protein annotation, profiling panel (AID 1117). Particulars: alpha-BTX-A647 binding fluorescence, higher = more signal.

Here are results for six molecules from PubChem BioAssay.

Active and inactive are the calls of the source.

Alpha-bungarotoxin (Bungarus multicinctus), sequence (P60615 whole entry, looked up): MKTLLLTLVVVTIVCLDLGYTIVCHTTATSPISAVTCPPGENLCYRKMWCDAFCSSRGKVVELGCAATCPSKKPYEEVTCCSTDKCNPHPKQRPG
Epidermal growth factor receptor (Homo sapiens), sequence (P00533 whole entry, looked up): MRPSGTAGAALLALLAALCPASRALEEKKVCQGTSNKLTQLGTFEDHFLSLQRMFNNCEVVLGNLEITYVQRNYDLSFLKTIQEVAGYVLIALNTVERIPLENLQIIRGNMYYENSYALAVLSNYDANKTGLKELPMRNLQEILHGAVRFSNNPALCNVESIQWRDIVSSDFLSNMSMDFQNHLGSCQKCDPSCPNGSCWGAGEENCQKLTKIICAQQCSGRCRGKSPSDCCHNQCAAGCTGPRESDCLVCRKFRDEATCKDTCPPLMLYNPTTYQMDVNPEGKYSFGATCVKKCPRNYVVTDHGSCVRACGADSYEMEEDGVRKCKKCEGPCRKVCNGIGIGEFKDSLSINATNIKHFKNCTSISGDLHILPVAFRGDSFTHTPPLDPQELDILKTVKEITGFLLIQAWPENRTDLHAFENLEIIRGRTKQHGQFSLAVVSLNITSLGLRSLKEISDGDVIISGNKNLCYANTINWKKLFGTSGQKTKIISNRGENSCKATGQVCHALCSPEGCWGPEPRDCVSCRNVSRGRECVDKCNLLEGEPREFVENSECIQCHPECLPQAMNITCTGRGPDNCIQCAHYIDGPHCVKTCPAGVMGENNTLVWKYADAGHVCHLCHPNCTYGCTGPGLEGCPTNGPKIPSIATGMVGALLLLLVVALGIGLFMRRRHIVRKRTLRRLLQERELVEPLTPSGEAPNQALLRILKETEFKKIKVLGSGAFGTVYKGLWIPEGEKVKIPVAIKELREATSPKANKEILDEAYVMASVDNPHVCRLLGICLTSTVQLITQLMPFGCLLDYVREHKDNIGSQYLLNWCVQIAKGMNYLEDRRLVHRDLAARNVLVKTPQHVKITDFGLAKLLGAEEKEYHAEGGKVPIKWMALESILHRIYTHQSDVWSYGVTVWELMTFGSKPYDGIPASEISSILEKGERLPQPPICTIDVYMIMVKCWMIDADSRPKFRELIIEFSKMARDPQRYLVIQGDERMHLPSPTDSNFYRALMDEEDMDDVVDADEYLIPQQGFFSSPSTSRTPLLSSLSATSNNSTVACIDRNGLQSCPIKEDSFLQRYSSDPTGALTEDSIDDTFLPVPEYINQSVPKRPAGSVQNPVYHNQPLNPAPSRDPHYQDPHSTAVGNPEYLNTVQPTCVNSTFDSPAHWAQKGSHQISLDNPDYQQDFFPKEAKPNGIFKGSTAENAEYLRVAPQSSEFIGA
Dickkopf-related protein 1 (Homo sapiens), sequence (O94907 whole entry, looked up): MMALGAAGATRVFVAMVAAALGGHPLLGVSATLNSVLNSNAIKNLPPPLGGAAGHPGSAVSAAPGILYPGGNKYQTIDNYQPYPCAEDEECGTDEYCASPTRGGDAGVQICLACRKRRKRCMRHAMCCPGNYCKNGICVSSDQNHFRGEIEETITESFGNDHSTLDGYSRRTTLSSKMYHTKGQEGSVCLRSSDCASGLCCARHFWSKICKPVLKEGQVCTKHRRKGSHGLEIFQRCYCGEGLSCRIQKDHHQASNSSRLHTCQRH

Consider `COC(=O)[C@@]1(Cc2ccccc2)N=C(c2ccc(OCCCO)cc2)O[C@H]1c1ccccc1`, for which the composite z-score is 1.65 in test [1]; 0.206 in [2]; 0.893 in test [3]; 0.0071 in [5]; 0.319 in [6]; -1.08 in test [7]. The composite z-score was -1.05 in test [8]; -0.862 in test [9]; 0.599 in test [10]; 0.968 in test [11]; -1.06 in test [13]; 0.288 in test [14]. Besides, the composite z-score in test [15] was -0.0316; in test [16], -0.0647; in [17], 0.261; in [18], 1.14; in [19] it was 2.32; in test [20], 1.93. Also, the z-score in test [4] was 6.38 (inactive); in test [12], -1.98.
For `COCCCNC(=O)[C@@]1(C)c2ccccc2C(=O)N(C(C)C)[C@H]1c1ccc(CO)cc1`, the composite z-score in [1] came to 0.572; in test [2], 0.174; in test [3], 0.343; in test [5] it was 0.555; in test [6], 0.497; in test [7], 0.517. Besides, the composite z-score is 0.861 in test [8]; 0.888 in test [9]; 0.531 in test [10]; 0.761 in test [11]; 0.577 in [13]; -0.342 in test [14]. The composite z-score in test [15] is -0.574; in [16], -0.152; in [17], -0.01; in test [18] it was -0.0247; in test [19], 0.999; in test [20], 0.547. Moreover, the z-score was -0.373 (inactive) in [4] and -0.659 in test [12].
Regarding `C=C(COC)C(=O)CC[C@@H](OC(C)=O)c1ccc(CO)o1`, the composite z-score in test [1] was 1.38; in test [2], 0.0244; in [3], -0.45; in test [5], 1.24; in [6], 0.139; in [7], -0.42. The composite z-score was 1.52 in test [8]; 1.48 in test [9]; 1.38 in test [10]; -0.363 in [11]; 0.747 in [13]; -0.401 in [14]. Further, the composite z-score in test [15] was -0.515; in [16], -0.0572; in [17] it was -0.123; in [18] it was 0.0139; in test [19], 0.55; in test [20], -0.0178. Further, the z-score in test [4] is 0.264 (inactive); in test [12], -0.0928.
For `O=C1C[C@@](C(=O)NCCN2CCOCC2)(c2ccc([N+](=O)[O-])cc2)[C@@H](c2ccc(CO)cc2)N1CC12CC3CC(CC(C3)C1)C2`, the composite z-score in test [1] is 0.866; in test [2], 0.104; in test [3] it was 0.638; in [5], 1.22; in [6], 1.32; in [7], 0.86. In addition, the composite z-score in [8] came to 1.3; in test [9] it was 0.912; in test [10] it was 0.403; in test [11], 1.47; in test [13], 0.745; in test [14] it was 1.06. Also, the composite z-score in test [15] was -0.0933; in [16] it was -0.0445; in test [17], -0.16; in test [18], -0.377; in [19], 0.651; in test [20], 1.7. Besides, the z-score in test [4] is 2.36 (inactive); in [12] it was -3.14.
For `NC(=O)NCC#Cc1ccc2c(c1)[C@]1(C(=O)N2)[C@H](C(N)=O)[C@H]2C(=O)O[C@H](c3ccccc3)[C@H](c3ccccc3)N2[C@@H]1c1ccc(O)cc1`, the composite z-score in test [1] was 1.51; in [2], -0.912; in test [3], -0.142; in test [5], 0.353; in test [6], -0.348; in test [7], -0.858. Moreover, the composite z-score in test [8] was -0.0676; in [9] it was -1.27; in test [10], 0.778; in test [11], 0.502; in test [13], -1.13; in test [14], 0.721. Besides, the composite z-score worked out at 0.562 in test [15]; 0.726 in test [16]; 0.42 in [17]; 2.39 in test [18]; 3.44 in test [19]; 2.12 in [20]. Further, the z-score in test [4] is -0.712 (inactive); in test [12], 0.408.
For the molecule `NC(=O)N1C(=O)C2C(C1=O)C1C=C(c3ccc(CO)cc3)C2C(c2cccs2)N1Cc1cccc(OC(F)(F)F)c1` (stereo not given), the composite z-score was -0.148 in test [1]; 0.799 in test [2]; 1.02 in test [3]; 0.302 in test [5]; -0.343 in test [6]; -0.813 in [7]. The composite z-score was 0.122 in [8]; 0.245 in test [9]; 1.49 in [10]; 0.142 in test [11]; -0.647 in test [13]; 1.51 in [14]. Further, the composite z-score in [15] was determined as 1.16; in test [16], 0.0573; in test [17], 0.275; in test [18] it was 0.596; in test [19], 1.13; in [20] it was 0.611. The values for the z-score in test [4] and in test [12] were -1.99 (inactive) and -0.657, respectively.
